Source: PubChem (National Center for Advancing Translational Sciences (NCATS))
ELG1 repair inh: blocks ELG1-dependent DNA repair in HEK293T cells; HEK293T ELG1-luciferase reporter, luminescence, 16 h; DNA damage induced by 5-fluorouridine; AID 504467; Potency, µM (top dose mostly 46.1 µM), usual class: inhibitors; hit rate 2.3% among 330,000; also: nearly all actives have a fitted effect of over 55% in size
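Luminescence from the luciferase reporter, measured 30 min after ONE-Glo reagent at room temperature, was the read-out. Beforehand, 2,000 cells per well were exposed for 16 hr at 37 °C to 5-fluorouridine together with compound or vehicle.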
DT40 TDP1 no CPT: qHTS for Inhibitors of human tyrosyl-DNA phosphodiesterase 1 (TDP1): qHTS in cells in absence of CPT | Potency, µM (doses to about 46.2 µM), usual class: inhibitors | DT40 Tdp1-/- hTDP1 cells, no CPT, ATP luminescence, 48 h | hit rate 15% among 420,000; also: nearly all actives have a fitted effect of over 55% in size
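Camptothecin absent (DMSO only). Human TDP1-complemented DT40 knockout cells, 400 cells/well, 37 °C for minimum 48 hr; ATP measured via CellTiter-Glo, 30 min dark incubation, luminescence.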
ALOX12 inh: inhibitors of human 12S-lipoxygenase ALOX12; P18054; purified 12hLO, xylenol orange hydroperoxide absorbance; Potency, µM (top dose mostly 108 µM), usual class: inhibitors; hit rate 1.1% among 580,000
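Hydroperoxide product was detected by ferrous iron/xylenol orange as the 573 to 405 nm absorbance ratio. Arachidonic acid at 40 uM (final) was turned over for 30 min at room temperature by 150 nM human 12hLO, pH 7.0 Hepes buffer, after 15 min compound preincubation.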
VP16 counter: Gal4-VP16 reporter inhibition counter-screen. Potency, µM (titrated, usually from 53.6 µM), actives largely listed as inhibitors. AID 2546. hit rate 3.5% among 310,000. Drosophila S2 Gal4-VP16 UAS-luciferase, luminescence, 20 h;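 also: Gal4-VP16 expression switched on by copper sulfate through the metallothionein promoter; nearly all actives have a fitted effect of over 50% in size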
DT40 TDP1 CPT: growth inhibition of DT40 Tdp1-/-;hTDP1 cells with camptothecin (screen for TDP1 inhibitors); chicken DT40 Tdp1-/-;hTDP1 cells + 20 nM CPT, ATP luminescence, 48 h; Potency, µM (titrated, usually from 46.2 µM), most hits filed as inhibitors; hit rate 12% among 420,000; AID 686979; also: nearly all actives have a fitted effect of over 55% in size
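Chicken DT40 Tdp1-/- cells stably complemented with human TDP1 were seeded at 400 cells/well in medium containing 20 nM camptothecin, exposed to pin-transferred compounds, and grown at 37 °C for at least 48 hr. Viability was read as ATP luminescence.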
RORg inh: blocks mouse ROR gamma transcriptional activity | hit rate 5.4% among 310,000 | Drosophila S2 Gal4-RORgamma UAS-luciferase reporter, 20 h | AID 2551 | Potency, µM (top dose mostly 53.6 µM), actives largely listed as inhibitors | P51450; also: nearly all actives have a fitted effect of over 60% in size
Target sequence (P51450 whole entry, looked up, the tested form may be a part): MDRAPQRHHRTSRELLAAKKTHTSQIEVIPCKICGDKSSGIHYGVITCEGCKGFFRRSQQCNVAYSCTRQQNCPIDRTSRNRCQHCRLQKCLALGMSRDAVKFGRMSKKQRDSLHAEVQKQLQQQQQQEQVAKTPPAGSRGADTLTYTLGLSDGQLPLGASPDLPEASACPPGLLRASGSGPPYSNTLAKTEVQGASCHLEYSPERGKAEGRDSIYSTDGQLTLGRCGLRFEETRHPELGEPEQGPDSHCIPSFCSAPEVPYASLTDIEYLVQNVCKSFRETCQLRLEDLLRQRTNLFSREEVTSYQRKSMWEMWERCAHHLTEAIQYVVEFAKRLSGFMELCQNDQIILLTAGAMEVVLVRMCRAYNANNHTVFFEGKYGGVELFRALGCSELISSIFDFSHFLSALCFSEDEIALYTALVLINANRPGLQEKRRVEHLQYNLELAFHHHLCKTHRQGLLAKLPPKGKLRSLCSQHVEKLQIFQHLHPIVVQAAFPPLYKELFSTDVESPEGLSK
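Stably transfected Drosophila Schneider cells are the test system, with ROR gamma fused to Gal4 and luciferase under UAS control; luminescence is read after 20 hr of 700 uM copper sulfate induction at ambient temperature.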
Of the large screens only hits and unclear results are named; the others gave an inactive call. Shown are actives, neighbours in structure and some others; about 15% of the full set was active somewhere. Calls follow the shape of the dose curve; as a rule, active = well fitted curve in the direction sought with a large enough effect; inconclusive = small, poorly fitted or top-dose-only effect, or another doubt; inactive = no such curve, though single readings can be large; an effect the other way counts as inactive or inconclusive.

CCc1ccc(-c2cc3c(=O)n(CC(=O)N4CCCC4)nc(C)n3n2)cc1	none
O=C(c1ccc2c(c1)N(Cc1cccc(Cl)c1)C(=O)c1ccccc1S2)N1CCOCC1	DT40 TDP1 no CPT inconclusive, DT40 TDP1 CPT 18.4µM (no result: ELG1 repair inh, VP16 counter, RORg inh)
CCC(NC(=O)c1cccc(OC)c1)c1ccccc1OC(F)F (stereo not drawn)	none (no result: ELG1 repair inh, DT40 TDP1 no CPT, VP16 counter, DT40 TDP1 CPT, RORg inh)
Cn1c(=O)c2c(ncn2CCOc2cccc(Br)c2)n(C)c1=O	ELG1 repair inh 8.2µM, DT40 TDP1 no CPT 9.2µM, DT40 TDP1 CPT 8.2µM
CCC1CN(C(=O)N2CCC(C(=O)NCc3cccs3)CC2)c2ccccc2O1 (stereo not drawn)	DT40 TDP1 no CPT 21µM, DT40 TDP1 CPT 21µM (no result: ELG1 repair inh, VP16 counter, RORg inh)
CC(C)CNC(=O)C1(C)CCCN1Cc1ccc(OC(F)(F)F)cc1 (stereo not drawn)	DT40 TDP1 no CPT inconclusive, DT40 TDP1 CPT inconclusive (no result: ELG1 repair inh, VP16 counter, RORg inh)
COC(=O)[C@]1(C)N[C@H](c2ccc(-c3ccccc3)cc2)[C@@H]2C(=O)N(C)C(=O)[C@@H]21	ELG1 repair inh inconclusive, DT40 TDP1 no CPT inconclusive, DT40 TDP1 CPT inconclusive (no result: VP16 counter, RORg inh)
CCN1C(=O)[C@H]2[C@@H](c3ccc(-c4ccccc4)cc3)N[C@@](Cc3ccccc3)(C(=O)OC)[C@H]2C1=O	DT40 TDP1 no CPT 18.4µM, DT40 TDP1 CPT inconclusive (no result: VP16 counter, RORg inh)
O=C(CC(c1ccccc1)C1CCCCC1=O)c1ccccc1 (stereo not drawn)	DT40 TDP1 no CPT 16µM, DT40 TDP1 CPT 18µM (no result: ELG1 repair inh, VP16 counter, RORg inh)
CCCN(CCC)C(=O)c1cc2c(=O)[nH]c3ccc(C)cc3c2s1	DT40 TDP1 no CPT 16.4µM, DT40 TDP1 CPT inconclusive
CCc1ccc(NC(=O)NC(C(=O)N2CCc3ccccc32)c2ccccc2)cc1 (stereo not drawn)	none (no result: ELG1 repair inh, DT40 TDP1 no CPT, VP16 counter, DT40 TDP1 CPT, RORg inh)
Cc1ccc(C(O)c2ncc(-c3ccc(C(F)(F)F)cc3)[nH]2)cc1F (stereo not drawn)	DT40 TDP1 no CPT 20.6µM, DT40 TDP1 CPT inconclusive (no result: ELG1 repair inh, VP16 counter, RORg inh)
Cc1ccc(CCNC(=O)c2c[nH]c3ccc(S(=O)(=O)Nc4cccc(C(F)(F)F)c4)cc3c2=O)cc1	DT40 TDP1 no CPT inconclusive, DT40 TDP1 CPT 20.6µM (no result: ELG1 repair inh, VP16 counter, RORg inh)
CCc1ccc(S(=O)(=O)Nc2cc(-c3cn4ccccc4n3)ccc2C)cc1	DT40 TDP1 no CPT inconclusive, DT40 TDP1 CPT inconclusive (no result: ELG1 repair inh, VP16 counter, RORg inh)
Cc1cccc(NC(=O)CCN2C(=O)C3C4C=CC(C4)C3C2=O)n1 (stereo not drawn)	DT40 TDP1 no CPT 23.1µM, DT40 TDP1 CPT 16.4µM
COc1ccc(C(CCN2CCCC(C)C2)c2c(OC)cc(OC)c3c(C)cc(=O)oc23)cc1 (stereo not drawn)	ELG1 repair inh inconclusive, DT40 TDP1 no CPT 23µM, DT40 TDP1 CPT 13µM
CCc1ccc(NS(=O)(=O)c2ccc3[nH]cc(C(=O)NCCc4ccccc4)c(=O)c3c2)cc1	none (no result: ELG1 repair inh, VP16 counter, RORg inh)
Cc1nc(N2CCC(NC(=O)COc3ccccc3)CC2)cc(C(F)(F)F)n1	none (no result: ELG1 repair inh, DT40 TDP1 no CPT, VP16 counter, DT40 TDP1 CPT, RORg inh)
CC[C@]12c3[nH]c4ccc(Cl)cc4c3CCN1C(=O)[C@@H](CC(=O)NCCN1CCOCC1)C[C@@H]2C(=O)N1CCN(C(=O)c2ccco2)CC1	none (no result: VP16 counter, RORg inh)
Cc1cccc(Cn2c(NCCN3CCOCC3)nc3c2c(=O)n(C)c(=O)n3C)c1	none (no result: ELG1 repair inh, DT40 TDP1 no CPT, VP16 counter, DT40 TDP1 CPT, RORg inh)
CCOc1ccc(-n2nc3ccc(N)cc3n2)cc1	ELG1 repair inh inconclusive, DT40 TDP1 no CPT inconclusive
c1ccc(CN2CCC3(CCCc4ccccc43)CC2)cc1	DT40 TDP1 no CPT 16.4µM, DT40 TDP1 CPT inconclusive (no result: VP16 counter, RORg inh)
CCCn1c(C(O)c2ccc(C)cc2)nc2ccccc21 (stereo not drawn)	DT40 TDP1 no CPT inconclusive, VP16 counter inconclusive, DT40 TDP1 CPT inconclusive, RORg inh 2.8µM
COc1cccc(Cn2c(Oc3cccc(C)c3)nc3c2c(=O)n(C)c(=O)n3C)c1	ELG1 repair inh inconclusive, DT40 TDP1 no CPT 23µM, DT40 TDP1 CPT 21µM
Cc1ccc(-n2ncc(C(=O)NC3CCCCC3)c2N)cc1	none (no result: ELG1 repair inh, DT40 TDP1 no CPT, VP16 counter, DT40 TDP1 CPT, RORg inh)
